Results published in PubChem BioAssay.
For part of these data: Potency and affinity values are given separately. Activity calls are given as the source filed them.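 Rule for the calls, unless noted: active = earlier screen potentiator hit that boosts the TRPC4 ion channel at some dose, with a dose response; inactive = no potentiation, no dose response, or not a prior hit.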

Assays:
[1] = tested on: TRPC4 beta (transient receptor potential cation channel C4), mouse; assay: activators of mouse TRPC4 channel, confirmation, cell-based, Fluo4 calcium, HEK293 TRPC4beta/mu-opioid, duplicates, 10 µM (AID 2426;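 active = fluorescence ratio normalized to control raised more than 50% in primary screen plus both repeat runs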); conditions: Fluo4 calcium fluorescence, at 10 µM; active compounds read high
[2] = tested on: transient receptor potential cation channel C4 beta (TRPC4), mouse; assay: activators of mouse TRPC4 channel, confirmation, cell-based, second round, Fluo4, HEK293 TRPC4beta/mu-opioid, 1 µM (AID 2461;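 active = primary screen active and over 50% activation in each of two duplicate runs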); conditions: Fluo4 calcium fluorescence, at 1 µM; active compounds read high
[3] = tested on: TRPC4 (transient receptor potential cation channel C4 beta), mouse; assay: positive allosteric modulators of mouse TRPC4, confirmation, cell-based, second round, Fluo-4, HEK293 TRPC4beta/mu-opioid, 1 µM (AID 2554;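 active = primary screen hit whose fluorescence ratio, in both repeats, exceeds the weak agonist control mean by 3 SD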); conditions: DAMGO EC20, Fluo-4 calcium flux, at 1 µM; active compounds read high
[4] = tested on: TRPC4 beta (transient receptor potential cation channel C4), mouse; assay: positive allosteric modulators of mouse TRPC4, confirmation, cell-based, Fluo-4, HEK293 TRPC4beta/mu-opioid (AID 2555;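 active = primary screen hit whose calcium fluorescence ratio, in both repeats, exceeds the weak agonist control mean by 3 SD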); conditions: DAMGO EC20, Fluo-4 calcium flux, at 10 µM; active compounds read high
[5] = biological target: Short transient receptor potential channel 4 (Mus musculus) (UniProt Q9QUQ5); assay: inhibitors of mouse TRPC4 channel, confirmation, cell-based, Fluo4, HEK293 TRPC4beta/mu-opioid (AID 2636;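 active = calcium signal cut by more than 3 SD below the full-agonist control yet still positive, in both repeats and the earlier primary screen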); conditions: DAMGO, Fluo4 calcium flux, at 10 µM; active compounds read high
Sequence of Short transient receptor potential channel 4 (Mus musculus) (Q9QUQ5 whole entry, looked up): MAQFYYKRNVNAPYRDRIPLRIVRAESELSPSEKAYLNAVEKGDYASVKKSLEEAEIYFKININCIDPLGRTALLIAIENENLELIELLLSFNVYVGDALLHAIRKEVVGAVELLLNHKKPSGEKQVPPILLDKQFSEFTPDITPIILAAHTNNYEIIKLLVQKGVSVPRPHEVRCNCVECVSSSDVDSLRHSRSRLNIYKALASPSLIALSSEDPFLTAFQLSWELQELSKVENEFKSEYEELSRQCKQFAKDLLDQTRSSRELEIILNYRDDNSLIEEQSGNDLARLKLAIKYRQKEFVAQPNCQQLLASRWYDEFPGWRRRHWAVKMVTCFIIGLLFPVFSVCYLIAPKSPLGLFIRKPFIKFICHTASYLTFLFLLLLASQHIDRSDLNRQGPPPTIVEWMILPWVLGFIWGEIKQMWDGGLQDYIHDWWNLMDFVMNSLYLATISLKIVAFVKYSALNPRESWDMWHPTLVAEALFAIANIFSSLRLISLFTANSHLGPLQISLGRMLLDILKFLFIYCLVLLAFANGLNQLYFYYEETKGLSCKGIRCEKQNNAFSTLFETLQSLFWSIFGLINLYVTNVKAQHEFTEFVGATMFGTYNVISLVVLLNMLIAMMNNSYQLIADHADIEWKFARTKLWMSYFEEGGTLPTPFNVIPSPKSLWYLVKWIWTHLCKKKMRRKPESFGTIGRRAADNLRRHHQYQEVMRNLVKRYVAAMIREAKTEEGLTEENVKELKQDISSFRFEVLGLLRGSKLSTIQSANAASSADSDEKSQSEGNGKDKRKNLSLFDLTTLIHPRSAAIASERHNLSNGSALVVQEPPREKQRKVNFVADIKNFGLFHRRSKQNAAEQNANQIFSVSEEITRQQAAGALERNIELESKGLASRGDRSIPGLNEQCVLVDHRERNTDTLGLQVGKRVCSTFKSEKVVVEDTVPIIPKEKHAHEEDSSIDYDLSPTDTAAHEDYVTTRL

[6] = biological target: Short transient receptor potential channel 4 (Mus musculus) (UniProt Q9QUQ5); assay: inhibitors of mouse TRPC4 channel, confirmation, cell-based, second round, Fluo4, HEK293 TRPC4beta/mu-opioid, 1 µM (AID 2637;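 active = calcium signal ratio cut to more than 3 SD under the fully stimulated control mean yet still positive, in both repeats and the primary screen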;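 for inhibition: percent of integrated ratio relative to wells lacking test compound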); conditions: Fluo4 calcium flux, DAMGO, at 1 µM; active compounds read high
[7] = biological target: Short transient receptor potential channel 4 (Mus musculus) (UniProt Q9QUQ5); assay: mouse TRPC4 channel activators, dose response, cell-based, HEK293 TRPC4/mu-opioid, Fluo-4 calcium (AID 434937;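 active = primary screen activator hit with a dose response curve and TRPC4 channel activation at any tested dose; inactive = no activation, no dose response, or not a primary hit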)
[8] = biological target: Short transient receptor potential channel 4 (Mus musculus) (UniProt Q9QUQ5); assay: TRPC4 positive allosteric modulators, dose response, cell-based, HEK293 TRPC4/mu-opioid, Fluo-4 calcium, EC20 DAMGO (AID 434941);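 note: calcium entry triggered by an EC20 dose of DAMGO at the co-expressed mu-opioid receptor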
[9] = biological target: Short transient receptor potential channel 6 (Mus musculus) (UniProt Q61143); assay: inhibition of mouse TRPC6 channel, confirmation, selectivity assay for TRPC4 inhibitor project, cell-based, HEK293, membrane potential dye, duplicate (AID 434948;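 active = active in primary screen and both duplicates, each dropping signal beyond three positive-control SD with fluorescence still positive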); conditions: HEK293 TRPC6, membrane potential dye fluorescence, at 10 µM, stimulated with maximal-effect acetylcholine; active compounds read high
Sequence of Short transient receptor potential channel 6 (Mus musculus) (Q61143 whole entry, looked up): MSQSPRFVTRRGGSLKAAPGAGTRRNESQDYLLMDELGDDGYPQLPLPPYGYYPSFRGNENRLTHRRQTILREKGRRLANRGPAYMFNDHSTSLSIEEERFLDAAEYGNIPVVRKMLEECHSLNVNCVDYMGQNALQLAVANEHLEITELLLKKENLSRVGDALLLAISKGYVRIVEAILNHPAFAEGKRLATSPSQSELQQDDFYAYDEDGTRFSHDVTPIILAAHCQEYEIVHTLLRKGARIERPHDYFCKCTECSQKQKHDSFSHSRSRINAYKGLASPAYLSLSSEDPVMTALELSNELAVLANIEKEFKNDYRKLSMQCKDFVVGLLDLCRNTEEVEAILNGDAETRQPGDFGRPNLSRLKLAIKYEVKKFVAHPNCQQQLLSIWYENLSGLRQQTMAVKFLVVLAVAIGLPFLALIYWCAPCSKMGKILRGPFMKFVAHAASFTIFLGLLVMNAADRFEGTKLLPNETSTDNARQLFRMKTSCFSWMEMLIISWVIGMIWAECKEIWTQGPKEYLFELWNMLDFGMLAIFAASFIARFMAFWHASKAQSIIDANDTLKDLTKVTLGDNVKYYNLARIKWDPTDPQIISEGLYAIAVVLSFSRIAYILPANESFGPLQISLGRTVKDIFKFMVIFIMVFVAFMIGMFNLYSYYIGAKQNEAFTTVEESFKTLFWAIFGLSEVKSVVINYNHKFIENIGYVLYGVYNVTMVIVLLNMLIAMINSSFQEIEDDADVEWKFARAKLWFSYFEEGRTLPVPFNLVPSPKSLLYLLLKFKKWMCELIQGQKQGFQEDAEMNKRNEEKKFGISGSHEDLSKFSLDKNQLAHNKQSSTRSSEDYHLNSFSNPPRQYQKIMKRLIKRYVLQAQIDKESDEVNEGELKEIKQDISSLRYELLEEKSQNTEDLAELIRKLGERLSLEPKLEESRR

[10] = biological target: Short transient receptor potential channel 6 (Mus musculus) (UniProt Q61143); assay: activation of mouse TRPC6 channel, confirmation, selectivity assay for TRPC4 activator project, cell-based, HEK293, membrane potential dye, duplicate (AID 434950;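 active = membrane potential signal rise above negative control mean plus 3 SD in both duplicates, also active in the earlier TRPC4 screen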); conditions: HEK293 TRPC6, membrane potential fluorescence, at 10 µM; active compounds read high
[11] = biological target: Short transient receptor potential channel 6 (Mus musculus) (UniProt Q61143); assay: TRPC6 potentiation by TRPC4 potentiator hits, confirmation, selectivity assay for TRPC4 potentiator project, HEK293 cells, membrane potential dye, duplicate (AID 434952;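 active = compound raising the membrane signal above positive-control mean plus 3 SD in both repeats, and a primary screen hit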); conditions: HEK293 TRPC6, membrane potential dye fluorescence, at 10 µM, maximal acetylcholine added after compound; active compounds read high
[12] = biological target: Short transient receptor potential channel 4 (Mus musculus) (UniProt Q9QUQ5); assay: calcium flux activators in TRPC4/5HT1a cells, counter-screen for TRPC4 activator project, cell-based, second counter screen, HEK293 TRPC4/5HT1a, Fluo-4 (AID 434977;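 active = calcium signal rise above buffer-control mean plus 5 SD in both duplicates, and also a hit in the primary screen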); conditions: Fluo-4 calcium flux, at 10 µM; active compounds read high
[13] = calcium flux inhibitors in TRPC4/5HT1a cells, confirmation, counter-screen for TRPC4 inhibitor project, cell-based, second counter screen, HEK293 TRPC4/5HT1a, Fluo-4 (AID 434978;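 active = primary screen active whose calcium signal fell more than 3 SD beyond the full-serotonin control mean in both duplicate plates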); conditions: Fluo-4 calcium flux, at 10 µM, serotonin added to trigger calcium flux; active compounds read high
[14] = tested on: TRPC4 (mouse), co-expressed with 5HT1a in HEK293; assay: calcium flux potentiators in TRPC4/5HT1a cells, confirmation, counter-screen for TRPC4 potentiator project, cell-based, second counter screen, HEK293 TRPC4/5HT1a, Fluo-4 (AID 434979;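 active = signal rise over 3 SD above mean of control wells given weak agonist, in both repeats and first screen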); conditions: Fluo-4 calcium flux, at 10 µM, serotonin added at its EC20 dose; active compounds read high
[15] = calcium flux activation in mu-opioid HEK293 cells, confirmation, counter-screen for TRPC4 activator project, cell-based, HEK293 mu-opioid receptor line (AID 449723;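 active = hit in primary screen, with calcium signal over 5 SD above buffer well mean in both duplicates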;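 note: counter screen cells carry the mu-opioid receptor alone and lack TRPC4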); conditions: Fluo-4 calcium fluorescence, at 10 µM; active compounds read high
[16] = calcium flux enhancement in mu-opioid HEK293 cells, confirmation, counter-screen for TRPC4 allosteric potentiator project, cell-based, HEK293 mu-opioid receptor line (AID 449724;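 active = calcium signal rise more than 3 SD above the low-dose agonist control mean, in both duplicate plates and the primary screen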); conditions: Fluo-4 calcium flux, at 10 µM, compound added before EC20 DAMGO stimulus; active compounds read high

Measured: inhibition

Cc1ccc(N(CC(=O)NC2CCCC2)C(=O)CNC(=O)c2cccs2)cc1F
active: [5] 70%
inactive: all other assays above

Cc1ccccc1N1CC(O)(c2cccs2)[N+]2=C1CCCC2 (stereo not given)
inactive: all assays above

CCCCn1c(SCC(=O)OCC)nc2c(sc(=S)n2-c2ccccc2OC)c1=O
active: [5] 94% | [13] 14%
inactive: all other assays above

CCc1ccc(/C=C2/SC(=S)N(CCCC(=O)Nc3ccccc3C(=O)O)C2=O)cc1
active: [5] 93% | [13] 21.2%
inactive: all other assays above

COc1ccc2c(c1)sc(N)[n+]2Cc1cc(C)cc2cccnc12
active: [5] 99% | [9] 37% | [13] 28.6%
inactive: all other assays above

COc1ccc(C(CNC(=O)c2oc3ccc(F)cc3c2C)N2CCCCC2)cc1 (stereo not given)
active: [5] 98%
inactive: all other assays above

CCC(C)NCCOCCOc1ccccc1-c1ccccc1 (stereo not given)
active: [5] 77% | [13] 36.9%
inactive: all other assays above

NC(=NC1CCCCC1)c1ccc(Cl)cc1
active: [5] 97% | [6] 66% | [13] 22.8%
inactive: all other assays above

N=c1c2c(n(Cc3ccccc3)c3c1CCC3)CCC2
active: [5] 65% | [9] 53.5% | [13] 37.3%
inactive: all other assays above

O=C(Nc1ccccc1)N1CCN2C(=O)c3ccccc3C12c1ccccc1 (stereo not given)
active: [5] 85% | [6] 62%
inactive: all other assays above

Cc1ccc2nc3c(c(N)c2c1)CCN3C
active: [5] 90% | [6] 51% | [9] 35.5% | [13] 15.4%
inactive: all other assays above

Cc1cc(NCc2ccccc2)nc(N2CCOCC2)n1
active: [5] 95% | [6] 40% | [13] 26.5%
inactive: all other assays above

COc1ccc(-n2c3c(cc(C(=O)NCc4ccco4)c2=O)C(=O)CC(C)(C)C3)cc1
active: [5] 53%
inactive: all other assays above

COCCn1c(SCC(=O)Nc2ccccc2OC)nc2c([nH]c3ccccc32)c1=O
active: [5] 71% | [13] 36.6%
inactive: all other assays above

O=C(NC1CCCCC1)N1CCN(C(c2ccccc2)c2ccccc2)CC1
inactive: all assays above
